Screens: PubChem, National Center for Advancing Translational Sciences (NCATS)
The list is not random: actives were taken first. Their share in the collection is about 18%.
TDP1 block = qHTS Assay for Inhibitors of Tyrosyl-DNA Phosphodiesterase (TDP1). Tyrosyl-DNA phosphodiesterase 1 (Homo sapiens), Q9NUW8. recombinant TDP1, AlphaScreen DNA substrate cleavage. Potency, µM (doses to about 130 µM), for the others: at the top dose activity change, negative = inhibition, most hits filed as inhibitors. hit rate 0.28% among 350,000. AID 485290, 2010; also: potency is read from the fitted curve at half-maximal effect; nearly all actives have a fitted effect of over 40% in size
Target sequence (Q9NUW8 whole entry, looked up): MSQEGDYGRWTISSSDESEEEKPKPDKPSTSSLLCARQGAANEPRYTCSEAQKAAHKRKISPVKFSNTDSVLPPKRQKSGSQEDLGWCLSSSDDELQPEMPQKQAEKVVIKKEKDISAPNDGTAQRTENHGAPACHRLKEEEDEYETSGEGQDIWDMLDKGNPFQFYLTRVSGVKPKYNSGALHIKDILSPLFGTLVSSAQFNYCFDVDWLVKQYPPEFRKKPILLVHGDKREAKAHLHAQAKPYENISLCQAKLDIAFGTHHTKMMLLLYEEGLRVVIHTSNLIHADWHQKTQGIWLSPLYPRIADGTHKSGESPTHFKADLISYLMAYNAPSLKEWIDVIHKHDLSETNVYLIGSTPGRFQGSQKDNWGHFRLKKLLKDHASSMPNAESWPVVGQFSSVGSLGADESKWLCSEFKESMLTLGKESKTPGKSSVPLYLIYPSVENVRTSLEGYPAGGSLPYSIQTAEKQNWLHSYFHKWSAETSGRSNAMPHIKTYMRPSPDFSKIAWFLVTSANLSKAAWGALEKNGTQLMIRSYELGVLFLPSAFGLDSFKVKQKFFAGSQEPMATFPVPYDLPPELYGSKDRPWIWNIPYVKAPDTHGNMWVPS
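Steps: enzyme plus compound, 15 min RT; add biotin/phosphotyrosine-FITC oligonucleotide (15 nM final), react 5 min; add donor/acceptor beads (10 ug/ml final), 10 min; read AlphaScreen. Tdp1 at 1 nM final.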
TDP1 cell noCPT = qHTS for Inhibitors of human tyrosyl-DNA phosphodiesterase 1 (TDP1): qHTS in cells in absence of CPT | DT40 Tdp1-/- hTDP1 cells, no CPT, ATP luminescence, 48 h | Potency, µM (doses to about 46.2 µM), for inactives: at the top dose activity change, negative = growth inhibition, hits mostly inhibitors | hit rate 15% among 420,000; also: potency is read from the fitted curve at half-maximal effect; nearly all actives have a fitted effect of over 55% in size
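Seeded 400 DT40-hTDP1 cells/well (vehicle DMSO, no 20 nM CPT); pinned compounds; ≥48 hr at 37 °C; CellTiter-Glo luminescence as viability measure.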
CtBP-E1A blk = qHTS Assay for Inhibitors of the CtBP/E1A Interaction | AlphaScreen GST-E1A/His-CtBP binding, 1536-well; stronger effect = lower value | activity change, % (no concentration beside the values) | hit rate 0.49% among 340,000; in the data active = activity change below about -65%; inconclusive = mostly about -30% to -63%
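Steps: dispense buffer (Tris pH 8.0, NaCl 300 mM, TCEP 1 mM, BSA, Tween 20); add 5X protein mix (GST-E1A, His-CtBP, 125 nM each); pin 23 nL compound; 2 h at 37 °C, dark; add 5X beads (50 ug/mL); 1 h; read.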
TDP1 cell CPT = qHTS for Inhibitors of human tyrosyl-DNA phosphodiesterase 1 (TDP1): qHTS in cells in presence of CPT. hit rate 12% among 420,000. Potency, µM (top dose mostly 46.2 µM), without a hit: top-dose activity change, negative = growth inhibition, usual class: inhibitors. chicken DT40 Tdp1-/-;hTDP1 cells + 20 nM CPT, ATP luminescence, 48 h; also: potency is read from the fitted curve at half-maximal effect; nearly all actives have a fitted effect of over 55% in size
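Chicken DT40 Tdp1-/- cells stably complemented with human TDP1 were seeded at 400 cells/well in medium containing 20 nM camptothecin, exposed to pin-transferred compounds, and grown at 37 °C for at least 48 hr. Viability was read as ATP luminescence.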
Six1-Eya2 blk = qHTS Assay for Inhibitors of the Six1/Eya2 Interaction; hit rate 0.56% among 360,000; AID 651725, 2012; AlphaScreen GST-Six1/His-Eya2 binding, biochemical; stronger effect = lower value; Homeobox protein SIX1 (Homo sapiens) + Protein phosphatase EYA2 (Homo sapiens), …; activity change, % (no concentration beside the values); in the data active = activity change below about -65%; inconclusive = mostly about -30% to -63%
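Six1/Eya2 binding was read as AlphaScreen signal after compounds were pinned into GST-Six1 plus His-tagged Eya2 (5X stock 250/500 nM) in pH 8.0 Tris/NaCl/TCEP buffer, beads added, then incubated 1 h, 37 C, dark.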
IL-1B inflam inh = qHTS for Inhibitors of Inflammasome Signaling: IL-1-beta AlphaLISA Primary Screen; THP-1 LPS/ATP IL-1B secretion, AlphaLISA, 16 h; stronger effect = lower value; activity change, % at 57.5 µM; hit rate 4.7% among 360,000; in the data active = activity change below about -50%; inconclusive = mostly about -30% to -49%
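THP-1 cells pretreated 1 hr with compounds (up to 57.5 uM final), then stimulated with LPS (250 ng/mL final) plus ATP (1.25 mM final); secreted IL-1B measured by AlphaLISA after 16 hr, decreased signal indicating inhibition.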
Numbers without * were called inactive; u = inconclusive; x = not tested or not shown. Unless noted, calls follow the shape of the dose curve; as a rule, active = well fitted curve in the direction sought with a large enough effect; inconclusive = small, poorly fitted or top-dose-only effect, or another doubt; inactive = no such curve, though single readings can be large; an effect the other way counts as inactive or inconclusive. % is scaled to controls: 0 for no effect and ±100 for the full control effect.

SMILES	TDP1 block	TDP1 cell noCPT	CtBP-E1A blk	TDP1 cell CPT	Six1-Eya2 blk	IL-1B inflam inh
COc1ccccc1NC(=O)C1CCCN(S(=O)(=O)c2ccc(-n3cnnn3)cc2)C1 (configuration not stated)	x	-25%	-7	2%	-3	-3
CC1CCN(C(=O)CSc2nc(N)c3c4c(sc3n2)CN(C)CC4)CC1	2%	21µM*	u	u	u	-7
O=c1c2c3nc4ccccc4nc3n(/N=C/c3ccccn3)c2ncn1-c1ccccc1	1%	u	u	2.6µM*	u	u
CCC1Sc2ccc(S(=O)(=O)N3CCN(c4ccccc4)CC3)cc2NC1=O (configuration not stated)	4%	u	-21	15µM*	-9	23
N#Cc1ccc(-c2csc(NNC(=O)c3ccccc3)n2)cc1	9%	u	-1	u	6	-2
CCC(=O)N(CCC(c1ccco1)c1ccccc1OC)Cc1cccs1 (configuration not stated)	-1%	u	1	u	-3	u
CC1(OC(=O)CCc2ccccc2)C(=O)C=C2C=C(c3ccc(C#N)cc3)OC=C2C1=O (configuration not stated)	2%	x	x	x	x	x
COc1ccc2c(c1)CCc1cc(C(=O)N3CCN(c4ccc(N5CCOCC5)nn4)CC3)sc1-2	8%	u	-17	21µM*	-20	-11
COc1cc(OC)c(OC)cc1/C=C/C(=O)OCC(=O)Nc1c(C)n(C)n(-c2ccccc2)c1=O	x	1µM*	x	u	4	-15
CC(C)(C)c1csc(NC(=O)c2ccc3nccnc3c2)n1	6%	18µM*	0	16µM*	-4	0
CCOC(=O)c1cn(CC#N)c2cc(F)c(F)cc2c1=O	-4%	-10%	-17	4%	2	0
Cc1nnc(N2CCN(c3ccccc3F)CC2)c2c1nnn2Cc1ccccc1	5%	16µM*	x	u	x	x
O=C(NC1CCCCCC1)C1CCN(c2nc3ccccc3o2)CC1	-6%	16µM*	0	u	2	18
N#Cc1ccc(NC(=O)COC(=O)c2ccc(F)c(S(=O)(=O)N3CCOCC3)c2)cc1	0%	12%	0	18%	7	-8
COC(=O)c1ccc2nc(-c3ccc(OC)c(OC)c3)c(Cc3ccc(C)cc3)n2c1	x	21µM*	10	u	-1	-6
Cc1ccc(-c2[nH]c3ccccc3c2SCCN)cc1	6%	15µM*	-2	u	-16	-65*
CCN1CCCc2cc(CN(CCN3CCOCC3)C(=S)Nc3cccc(Cl)c3)ccc21	8%	13µM*	u	16µM*	u	u
CCC1CCCCN1C(=O)CSc1nc2c([nH]c3ccccc32)c(=O)n1C (configuration not stated)	5%	21µM*	-5	18µM*	2	19
CC1CCN(CCCOc2ccc(OCc3ccccc3)cc2)CC1	0%	u	-14	u	-8	-6
O=C1/C(=C/c2cccnc2)Oc2cc(OS(=O)(=O)c3ccccc3)ccc21	12%	16µM*	-3	u	-7	-6
